Compound activity deposited in PubChem BioAssay by Sanford-Burnham Center for Chemical Genomics.
This is a sample that favours compounds with a hit; in the whole collection about 28% have one here.
CYP2C19 activ – human CYP2C19 activators, primary screen, biochemical, luminescence; activation factor at 5 µM; recombinant CYP2C19, luciferin-H EGE luminescence; active compounds read high; 0 = fully inhibited enzyme, 1 = untreated enzyme; 96,000 tested, under 10 active;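 active = activation factor of at least 2 at 5 µM in the primary screen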
Target sequence (P33261 whole entry, looked up): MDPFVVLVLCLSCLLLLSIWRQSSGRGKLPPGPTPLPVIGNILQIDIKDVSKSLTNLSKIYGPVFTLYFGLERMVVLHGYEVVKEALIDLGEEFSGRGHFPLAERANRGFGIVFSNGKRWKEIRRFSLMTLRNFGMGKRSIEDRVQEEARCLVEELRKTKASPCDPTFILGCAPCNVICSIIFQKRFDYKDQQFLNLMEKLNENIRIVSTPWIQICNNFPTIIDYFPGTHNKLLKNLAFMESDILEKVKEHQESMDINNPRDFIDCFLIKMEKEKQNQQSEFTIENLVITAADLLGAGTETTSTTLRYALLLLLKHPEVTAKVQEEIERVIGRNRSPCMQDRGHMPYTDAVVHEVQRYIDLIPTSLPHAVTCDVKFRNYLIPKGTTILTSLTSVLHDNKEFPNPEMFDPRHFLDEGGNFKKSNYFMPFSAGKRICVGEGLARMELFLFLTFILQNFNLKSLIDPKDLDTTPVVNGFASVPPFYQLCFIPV
CYP2C19 inh – blockers of cytochrome P450 2C19 activity – biochemical, luminescence, ADME assay, primary screen. CYP2C19 Supersomes, luciferin-H EGE luminescence, 30 min. inhibition, % at 5 µM. hit rate 21% among 96,000. AID 778, 2007;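 active = CYP2C19 inhibition above a set limit at 5 µM in the primary screen, cut at about 50% in these data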
CYP2C9 activ – human CYP2C9 activators, primary screen, biochemical, luminescence; recombinant CYP2C9, luciferin-H conversion; active compounds read high; factor 1 = untreated enzyme, 0 = blocked; hit rate 1.4% among 96,000; activation factor at 5 µM;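 active = activation factor of 2 or more for CYP2C9 at a 5 µM dose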
CD11b adhes enh – enhancers of CD11b/CD18 adhesion to fibrinogen, primary screen, K562 cells, luminescence. ATPlite luminescence. activation, % at 10 µM. hit rate 0.07% among 93,000. AID 1499, 2009;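 active = 10 µM primary screen giving 50% or more activity, confirmed by 40% or more on retest at that dose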
Mac1 fbg inh – inhibitors of CD11b/CD18 adhesion to fibrinogen, primary screen, K562 cells, luminescence | Integrin beta-2 (Homo sapiens) + Integrin alpha-M (Homo sapiens), P05107+P11215 | ATPlite luminescence; Mn2+ added to activate the integrin | inhibition, % at 10 µM | hit rate 0.54% among 93,000;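 active = primary inhibition of 50% or more at 10 µM, then 40% or more on retest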
CYP2C9 inh – blockers of cytochrome P450 2C9 activity – biochemical, luminescence, ADME assay, primary screen; P11712; CYP2C9 Supersomes, luciferin-H conversion; inhibition, % at 5 µM; hit rate 20% among 96,000; AID 777, 2007;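 active = blocking of liver enzyme CYP2C9 beyond about 50% at 5 µM, limit read from the data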
Each line names hits and unclear results; the compound was inactive in the other large screens.

CCCCOC(=O)CSc1nc(N)c(C#N)c(-c2ccc(OC)cc2)c1C#N	none
CCOC(=O)c1cc(-c2ccccc2)sc1NC(=O)C(C)N1C(=O)c2ccccc2C1=O (stereo not given)	none (no result: CYP2C19 activ, CYP2C19 inh, CYP2C9 activ, CYP2C9 inh)
CCn1c(SCc2nc3ccccc3[nH]2)nnc1-c1cnccn1	CYP2C19 inh 91
O=C(CCCN1C(=O)c2ccccc2C1=O)Nc1ccc(S(=O)(=O)N2CCCCC2)cc1	CYP2C19 inh 63, CYP2C9 inh 94
CC1(C)C=Cc2c(c3ccccc3[nH]c2=O)O1	none
CCOC(=O)/C=c1\s/c(=C\c2c(OCC)ccc3ccccc23)c(=O)n1CC(=O)NCC1CCCO1 (stereo not given)	CYP2C19 inh 93, CYP2C9 inh 70
CCN(CCCNC(=O)c1c(C)cc(=O)oc1C)c1cccc(C)c1	CYP2C19 inh 92, CYP2C9 inh 72
c1ccc(C(c2ccccc2)N2CCN(c3nc4ccccc4n4cnnc34)CC2)cc1	none
Cc1cccc(Cn2cnc3c(NS(C)(=O)=O)c(C)c(C)cc32)c1	none
CCOC(=O)c1[nH]c(C)c(CN(CCc2ccc(OC)c(OC)c2)C(=O)CCCC(=O)O)c1C	none
c1ccc2c3c([nH]c2c1)-c1[nH]ncc1CC3	CYP2C9 inh 67
Cc1ccc(NC(=O)CN(C)c2ccc(S(=O)(=O)N3CCN(C)CC3)cn2)cc1	CYP2C9 inh 56
CC(C)c1nc2sc3c(=O)n(N)cnc3c2c2c1COC(C)(C)C2	none (no result: CYP2C19 activ, CYP2C19 inh, CYP2C9 activ, CYP2C9 inh)
CCC(C)(C)n1nnnc1CN1CCC(c2nc3ccc(C)cc3[nH]2)CC1	CYP2C9 inh 66
CC(=O)Nc1ccc(S(=O)(=O)N2CCC(n3cnc4cc(F)ccc43)CC2)cc1	CYP2C9 inh 60
CCn1c(SCc2nc(-c3ccc(OC)c(OC)c3)no2)nnc1-c1cccs1	none
Cc1cc(C)n(C(=O)CSc2ccc(Cl)cc2)n1	none
O=C(CCCN1C(=O)c2ccccc2C1=O)OC1CSCC1NC(=O)c1ccccc1 (stereo not given)	CYP2C19 inh 70
CCC(=O)NC(NC(=S)Nc1c(C)n(C)n(-c2ccccc2)c1=O)C(Cl)(Cl)Cl (stereo not given)	none (no result: CYP2C19 activ, CYP2C19 inh, CYP2C9 activ, CYP2C9 inh)
Cc1ccc(NC(=O)C2=C(O)c3ccccc3N(C)S2(=O)=O)cc1	CYP2C9 inh 73.4
O=C(O)C1CC1C(=O)N1CCN(c2ccc(Cl)c(Cl)c2)CC1 (stereo not given)	none
Cn1c(=O)oc2cc(S(=O)(=O)N3CCCC(C(=O)NCc4ccc5c(c4)OCO5)C3)ccc21 (stereo not given)	CYP2C9 inh 68
O=C(COc1ccccc1)Nc1ccc(OC(F)(F)C(F)F)c(NC(=O)COc2ccccc2)c1	CYP2C9 inh 54
O=C1c2ccccc2C(=O)C1c1ccncc1	CYP2C9 inh 91
CC(C)(C)CC(=O)NC(=S)Nc1ccccc1C(F)(F)F	CYP2C9 inh 52 (no result: CD11b adhes enh, Mac1 fbg inh)
CN1CCN(c2ccccc2NC(=O)c2cccc(OCc3ccccc3)c2)CC1	CYP2C9 inh 51.8
CC(C)c1nnc(NC(=O)CCC(=O)N2CCN(C3c4ccccc4-c4ccccc43)CC2)s1	none (no result: CYP2C19 activ, CYP2C19 inh, CYP2C9 activ, CYP2C9 inh)
Cc1cc(C)cc(-n2c(SCC(=O)NCc3ccc4c(c3)OCO4)nc3ccccc3c2=O)c1	none (no result: CYP2C19 activ, CYP2C19 inh, CYP2C9 activ, CYP2C9 inh)
CCOc1ccccc1N(C(=O)c1ccco1)C(C(=O)NC1CCCC1)c1cccnc1 (stereo not given)	CYP2C19 inh 56
COc1ccc(-c2noc(CCC(=O)Nc3nc4ccccc4s3)n2)cc1	CYP2C9 inh 68
CCN(CC)c1ccc2cc(C(=O)Nc3ccc(-n4cnnn4)c(OC)c3)c(=O)oc2c1	none
CCOC(=O)N1CCN(S(=O)(=O)c2ccc(C)cc2)C1c1ccccc1 (stereo not given)	CYP2C19 inh 91, CYP2C9 inh 70
COc1ccc(NC(=O)CSc2nc3ccccc3cc2Cc2ccccc2)cc1	CYP2C19 inh 85.2 (no result: CD11b adhes enh, Mac1 fbg inh)
O=C(Cn1cc2c(n1)CCCC2)NCc1cccc(Cl)c1	none
CCn1cc(/C=N/NS(=O)(=O)c2ccc(OC)cc2)c(C)n1	CYP2C19 inh 87, CYP2C9 inh 69
COc1ccccc1OCC(=O)Nc1ccc(S(=O)(=O)N2CCCCCC2)cc1	CYP2C19 inh 86, CYP2C9 inh 80
COc1cc(NC(=O)CCc2nc(-c3cccs3)no2)cc(OC)c1OC	none
